Source: PubChem BioAssay
Values joined by “and” are separate entries in the source; they are usually repeats but may differ in a detail not shown here. Equal values may be shown once. Records with an inconclusive call do not appear. Active and inactive are the calls of the source. Unless noted, no cut-off is given here; in the data, nearly all actives have AC50 up to about 26 µM.

Experiments:
[1] = Wnt pathway potentiators raising nuclear beta-catenin – imaging, WNT3A-conditioned medium, mouse C2C12, NPC library, primary screen (AID 1117326; in the data active = nuclear beta-catenin stimulation mostly above about 4.2%, no sharp cut-off; inactive = mostly below about 10%; note: reference of the scale not given here); conditions: stronger effect = higher value
[2] = stimulators of insulin release from INS-1E, primary screen, cell-based, 5 mM glucose, NPC library (AID 1117329;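 active = compound raises insulin release from rat beta cells at 5 mM glucose, no numeric limit stated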; note: reference of the scale not given here); conditions: rat INS-1E insulin secretion, at 10 µM, stronger effect = higher value
[3] = growth inhibition of GSK3B-pretreated HCT116 cells – cell-based, CellTiter-Glo, 0.2 to 20 µM (AID 1117336;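 active = compounds lowering colon cancer cell viability after pretreatment blocking the GSK3B kinase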); conditions: HCT116 viability after GSK3B inhibitor, at 20 µM, stronger effect = higher value
[4] = inhibition of endothelial tube formation, primary screen, imaging, VEGF stimulated, CD31 staining, tube area, NPC library (AID 1117340;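 active = compound that reduces growth-factor-driven endothelial tube area in a mixed cell culture, no cutoff stated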); conditions: VEGF-stimulated ADSC/ECFC co-culture, at 10 µM, stronger effect = higher value
[5] = GLP1 release stimulators, primary, NCI-H716, NPC library (AID 1117341;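 active = compound raises GLP1 secretion from the human gut endocrine cells, with no numeric limit stated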; note: reference of the scale not given here); conditions: NCI-H716 cells, at 10 µM, stronger effect = higher value
[6] = HCT116 colon cancer cell growth inhibition, primary screen, CellTiter-Glo luminescence, NPC library (AID 1117342;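 active = compounds that lower survival of HCT116 colon cancer cells in the luminescence readout, no numeric limit stated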); conditions: at 20 µM (top of the series)
[7] = reduced SW480 viability measured with CellTiter-Glo, NPC library, primary (AID 1117343;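 active = compounds that lower viability of the colon cancer cells in the luminescence readout, with no numeric limit stated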); conditions: CellTiter-Glo luminescence; at 20 µM (top of the series) unless noted
[8] = NPC library primary testing for decreased DLD-1 cell viability via CellTiter-Glo (AID 1117346;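 active = compounds that lower survival of DLD-1 colon cancer cells in the luminescence readout, no cutoff given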); conditions: DLD-1 viability, CellTiter-Glo luminescence; at 20 µM (top of the series)
[9] = viability loss in pontine glioma line – cell-based, JHH-DIPG-1, MIPE4.0, CellTiter-Glo, qHTS, dose response (AID 1347062; cut-off not given, nearly all actives have AC50 up to about 27 µM;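 for AC50: cells exposed to compound for two days before readout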); conditions: JHH-DIPG-1 viability, CellTiter-Glo ATP luminescence
[10] = viability loss in pontine glioma line – cell-based, SU-DIPG-IV, MIPE4.0, CellTiter-Glo, qHTS, dose response (AID 1347063; cut-off not given, nearly all actives have AC50 up to about 30 µM;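 note: compound exposure lasted 48 hours before the viability readout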); conditions: CellTiter-Glo ATP luminescence
[11] = viability loss in pontine glioma line – cell-based, SU-DIPG-XXV, MIPE5.0, CellTiter-Glo, qHTS, dose response (AID 1347065); conditions: CellTiter-Glo ATP luminescence;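 note: cells exposed to compound for 48 hours before ATP readout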
[12] = growth inhibition of DIPG cells – cell-based, MIPE4.0 library, CellTiter-Glo luminescence, qHTS (AID 1347066; cut-off not given, nearly all actives have AC50 up to about 30 µM;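 note: cells exposed to compound for 48 hours before readout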); conditions: SU-DIPG-VI viability, CellTiter-Glo ATP luminescence
[13] = JHH-DIPG-1 glioma cell viability, MIPE5.0 library, CellTiter-Glo luminescence, qHTS (AID 1347067); conditions: JHH-DIPG-1 glioma viability, CellTiter-Glo ATP luminescence;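 note: cells exposed to compound for 48 hours before readout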
[14] = growth inhibition of DIPG cells – cell-based, MIPE5.0 library, qHTS (AID 1347068; cut-off not given, nearly all actives have IC50 up to about 30 µM;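 for IC50: cells exposed to compound for 48 hours before viability readout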); conditions: SU-DIPG-XXV viability
[15] = viability loss with induced miR-34 in A549 – imaging, A549 dox-inducible miR-34, nuclei and caspase counts, primary screen (AID 1347080;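 active = compounds whose cell count with miR-34 switched on is under 0.7 times the count with it off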); conditions: A549 miR-34 inducible, Hoechst nuclei count, 48 h
[16] = MELAS cybrid and Rieske KO viability enhancers – cell-based, MELAS cybrids, Rieske KO mouse fibroblasts, CellTiter-Glo, primary screen (AID 1508586;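 active = mean z-score across replicates of 1.96 or higher in either the MELAS or the Rieske mutant cell line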;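 note: z relative to plate mean and SD of compound and empty wells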); conditions: low glucose
[17] = blockers of cellular phospholipid synthesis – cell-based, LOPAC library, screen 4, primary screen (AID 1347384; call rule not given here); conditions: animal cells, phospholipid biosynthesis inhibition screen; at 10 µM
[18] = galactose survival enhancers in mitochondrial complex I cybrids – cell-based, galactose medium, ATP luminescence, primary screen (AID 1645843;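 active = z-score of at least 1.8 in each of two replicates, scored against plate mean and spread of sample wells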;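 note: positive z means more ATP and so rescue of galactose-driven cybrid death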); conditions: complex I mutant cybrid cells, 72 h, stronger effect = higher value
[19] = P. berghei load reduction in hepatocytes – cell-based, HepG2, luciferase luminescence, HepG2 viability, primary screen (AID 624349; in the data active = parasite load remaining mostly below about 12%, no sharp cut-off; inactive = mostly above about 10%;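 note: 100% = mean of DMSO negative control wells on the same plate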); conditions: P. berghei liver stage in HepG2, luciferase luminescence, concentration not given here; parasite load remaining: stronger effect = lower value; viability: measured here: HepG2 viability without parasites
[20] = stronger effect = lower value, cell number ratio, induced over uninduced
[21] = measured here: relative caspase fold change +Dox/-Dox
[22] = measured here: total cells with miR-34 induction, stronger effect = lower value
[23] = measured here: total cells without miR-34 induction
[24] = MELAS cybrid survival, CellTiter-Glo 48 h, stronger effect = higher value
[25] = Rieske KO mouse fibroblast survival, CellTiter-Glo 72 h

N=C(N)c1ccc2cc(OC(=O)c3ccc(N=C(N)N)cc3)ccc2c1
inactive: nuclear beta-catenin stimulation ([1]; at 10 µM) 0% | insulin secretion stimulation [2] 1.85% | viability decrease [3] 4.1% | tube area decrease [4] -18% | GLP1 secretion stimulation [5] 2.8% | inhibition of viability [6] 30.6% | viability decrease (inhibition) [7] 36.9% | viability decrease (inhibition) [8] 1.2% | outcome [9] | outcome [10] | outcome [11] | outcome [12] | outcome [13] | outcome [14] | fold change [15, 20] 1.02 and 0.918 | z-score [16, 24] -0.205
3730 and 5820: cell count [15, 22]
3670 and 6340: cell count [15, 23]
0.3%: nuclear beta-catenin stimulation ([1]; stimulation, at 2 µM)
1.3 and 0.971: fold change [15, 21]
0.234: z-score [16, 25]

C[C@]12CCC(=O)C=C1[C@@H]1C[C@@H]1[C@H]1[C@@H]3[C@@H]4C[C@@H]4[C@@]4(CCC(=O)O4)[C@@]3(C)CC[C@@H]12
inactive: nuclear beta-catenin stimulation ([1]; at 10 µM) 1.8% | insulin secretion stimulation [2] 1.5% | viability decrease [3] 2.2% | tube area decrease [4] 2.8% | GLP1 secretion stimulation [5] 3.8% | inhibition of viability [6] 27.4% | viability decrease (inhibition) [7] -2.6% | viability decrease (inhibition) [8] 3.1% | outcome [9] | outcome [12] | outcome [13] | outcome [14]
3%: nuclear beta-catenin stimulation ([1]; stimulation, at 2 µM)

CC(C)C[C@H](NC(=O)[C@H](CCc1ccccc1)NC(=O)CN1CCOCC1)C(=O)N[C@@H](Cc1ccccc1)C(=O)N[C@@H](CC(C)C)C(=O)[C@@]1(C)CO1
active: nuclear beta-catenin stimulation ([1]; at 10 µM) 106% | viability decrease [3] 117% | tube area decrease [4] 110% | inhibition of viability [6] 124% | viability decrease (inhibition) [7] 150% | viability decrease (inhibition) [8] 101% | AC50 [9] 18.7 nM | AC50 [10] 23.5 nM | AC50 [11] 5.25 nM | AC50 [12] 93.5 nM | AC50 [13] 10.5 nM | IC50 [14] 93.4 nM
inactive: insulin secretion stimulation [2] 6.05% | GLP1 secretion stimulation [5] 5.2%
129%: nuclear beta-catenin stimulation ([1]; stimulation, at 2 µM)

CC(=O)OCC(=O)[C@@]12N=C(C)O[C@@H]1C[C@H]1[C@@H]3CCC4=CC(=O)C=C[C@]4(C)[C@H]3[C@@H](O)C[C@@]12C
3.9%: nuclear beta-catenin stimulation ([1]; stimulation, at 2 µM)
1.06: z-score [16, 25]
inactive: nuclear beta-catenin stimulation ([1]; at 10 µM) 1.5% | insulin secretion stimulation [2] 2.95% | viability decrease [3] 0.4% | tube area decrease [4] 2.2% | GLP1 secretion stimulation [5] 1.7% | inhibition of viability [6] -21.6% | viability decrease (inhibition) [7] 14.8% | viability decrease (inhibition) [8] -6.8% | outcome [9] | outcome [12] | outcome [14] | z-score [16, 24] 0.598

N#Cc1c(N(CC(=O)O)CC(=O)O)sc(C(=O)O)c1CC(=O)O
inactive: nuclear beta-catenin stimulation ([1]; at 10 µM) -1.5% | insulin secretion stimulation [2] 4.8% | viability decrease [3] -2.4% | tube area decrease [4] 0% | GLP1 secretion stimulation [5] -1.7% | inhibition of viability [6] -4% | viability decrease (inhibition) [7] -7.1% | viability decrease (inhibition) [8] -13.8% | outcome [11] | outcome [12] | outcome [13] | outcome [14]
-0.9%: nuclear beta-catenin stimulation ([1]; stimulation, at 2 µM)

c1cnc2cc3c(cc2n1)C1CNCC3C1
11200: cell count [15, 22]
1.76: fold change [15, 21]
10600: cell count [15, 23]
inactive: nuclear beta-catenin stimulation ([1]; at 10 µM) -1.2% | insulin secretion stimulation [2] 0.7% | viability decrease [3] -3.9% | tube area decrease [4] 23.1% | GLP1 secretion stimulation [5] -4% | inhibition of viability [6] -2.57% | viability decrease (inhibition) [7] 9.4% | viability decrease (inhibition) [8] -12.7% | outcome [10] | outcome [11] | outcome [12] | outcome [14] | fold change [15, 20] 1.05 | outcome [17] | z-score [18] 0.205
-0.4%: nuclear beta-catenin stimulation ([1]; stimulation, at 2 µM)

Cc1cc2c(cc1CC(=O)c1sccc1S(=O)(=O)Nc1onc(C)c1Cl)OCO2
7800: cell count [15, 22]
inactive: nuclear beta-catenin stimulation ([1]; at 10 µM) 1.6% | insulin secretion stimulation [2] -0.3% | viability decrease [3] 2.7% | tube area decrease [4] -20.9% | GLP1 secretion stimulation [5] 2.9% | inhibition of viability [6] 20.9% | viability decrease (inhibition) [7] 6.8% | viability decrease (inhibition) [8] -17.2% | outcome [11] | fold change [15, 20] 0.871 | z-score [16, 24] -0.207
active: AC50 [13] 26300 nM
0.772: fold change [15, 21]
3%: nuclear beta-catenin stimulation ([1]; stimulation, at 2 µM)
8950: cell count [15, 23]
-0.0127: z-score [16, 25]

CCOC(=O)c1c(C)n(C)c2ccc(O)cc12
2.1%: nuclear beta-catenin stimulation ([1]; stimulation, at 2 µM)
0.616: z-score [16, 25]
0.841: fold change [15, 21]
8760: cell count [15, 23]
inactive: nuclear beta-catenin stimulation ([1]; at 10 µM) 0.7% | insulin secretion stimulation [2] 0.5% | viability decrease [3] -5.75% | tube area decrease [4] -15.4% | GLP1 secretion stimulation [5] 3.6% | inhibition of viability [6] 0% | viability decrease (inhibition) [7] 7% | viability decrease (inhibition) [8] -0.8% | outcome [9] | outcome [10] | outcome [12] | outcome [14] | fold change [15, 20] 0.886 | z-score [16, 24] -0.277
7760: cell count [15, 22]

CCOC(=O)c1ccc(C#Cc2ccc3c(c2)C(C)(C)CCS3)nc1
7750: cell count [15, 22]
0.957: fold change [15, 21]
inactive: nuclear beta-catenin stimulation ([1]; at 10 µM) 6% | insulin secretion stimulation [2] -1.4% | tube area decrease [4] -6% | GLP1 secretion stimulation [5] -0.3% | outcome [9] | outcome [12] | outcome [14] | fold change [15, 20] 0.864 | z-score [16, 24] 0.367
active: viability decrease [3] 91.1% | inhibition of viability [6] 98.6% | viability decrease (inhibition) [7] 126% | viability decrease (inhibition) [8] 98.1%
4.9%: nuclear beta-catenin stimulation ([1]; stimulation, at 2 µM)
0.684: z-score [16, 25]
8970: cell count [15, 23]

Cc1ccc(C(=O)c2cc(O)c(O)c([N+](=O)[O-])c2)cc1
97%: viability [19]
active: viability decrease [3] 43.7% | inhibition of viability [6] 55.5% | viability decrease (inhibition) [7] 84.4% | viability decrease (inhibition) [8] 67.5%
8860 and 9320: cell count [15, 22]
inactive: parasite load remaining [19] 26.1% | nuclear beta-catenin stimulation ([1]; at 10 µM) 5.2% | insulin secretion stimulation [2] -0.8% | tube area decrease [4] 39.4% | GLP1 secretion stimulation [5] -3.6% | outcome [9] | outcome [11] | outcome [13] | outcome [14] | fold change [15, 20] 0.985 and 0.843 | z-score [16, 24] -0.224 and 0.125 and 0.577 | z-score [18] -0.715
-0.152 and -0.0292 and 1.07: z-score [16, 25]
8990 and 11100: cell count [15, 23]
0.594 and 0.464: fold change [15, 21]
1.2%: nuclear beta-catenin stimulation ([1]; stimulation, at 2 µM)
